Consider 14 compounds from PubChem BioAssay.

Activity calls are given as the source filed them.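 Rule for the calls, unless noted: active = inhibition at or above 50% at 10 µM; inactive = inhibition below 50%.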

Assay [1] in a line: inhibitors of TNFa-induced NFkB p65 translocation, primary screen, imaging, HUVEC, MLSMR starter and 10KST1 sets (AID 438;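 active = inhibition above 20% together with a positive visual image hit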;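 note: compound added about 3h40 before a 20 min TNFalpha stimulation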;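 for inhibition: signal is the nuclear over cytoplasmic p65 intensity ratio per well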). Particulars: HUVEC TNFa-induced p65 nuclear translocation; cell count: measured here: nuclei count (cytotoxicity indicator), at 2.08 µM; inhibition: at 2 µM, stronger effect = higher value, 0% TNFa-plus-vehicle, 100% no-TNFa wells.
Assay [2] in a line: inhibitors of mutant huntingtin aggregation, primary screen, imaging, exon1htt(103Q)mCFP cells, high-content imaging (AID 483;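 active = visual image review flags a hit and inhibition of aggregation exceeds 20%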;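 note: compound exposure lasted 3 days before fixation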;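 for nuclei count: percent of the per-plate median nuclei count of sample wells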). Particulars: exon1htt(103Q)mCFP cell line, aggregate imaging, at 2 µM; inhibition of aggregation: stronger effect = higher value; nuclei count: measured here: cell count, toxicity.
A short description of assay [3]: inhibitors of E-selectin induction by TNFa, primary screen, imaging, HUVEC, immunofluorescence, MLSMR starter and 10KST1 sets (AID 487;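 active = visually confirmed hit in the image check and inhibition above 20%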;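 for inhibition: signal is fraction of cell area covered by stained E-selectin grains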;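 for nuclei count: 100% = median nuclei count of all wells on the same plate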). Particulars: HUVEC TNFalpha-induced E-selectin immunofluorescence imaging, at 2 µM; inhibition: stronger effect = higher value; nuclei count: measured here: cell number, toxicity.
In assay [4] the target is Voltage-gated potassium channel subunit beta-2 (Rattus norvegicus) (UniProt P62483). As to the kind of experiment: KvBeta enzyme negative modulators, primary screen, biochemical, NADPH fluorescence (AID 622;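 active = fluorescence slope higher than the sample average by over 3 SD, cut at about -0.22 in these data, passing the limit was not always enough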;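 note: slope of raw intensity against log time taken from 70 to 1610 s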). Particulars: recombinant KvBeta, 4-cyanobenzaldehyde reduction, at 10 µM, stronger effect = higher value.
Chain of Voltage-gated potassium channel subunit beta-2 (Rattus norvegicus) (P62483 whole entry, looked up): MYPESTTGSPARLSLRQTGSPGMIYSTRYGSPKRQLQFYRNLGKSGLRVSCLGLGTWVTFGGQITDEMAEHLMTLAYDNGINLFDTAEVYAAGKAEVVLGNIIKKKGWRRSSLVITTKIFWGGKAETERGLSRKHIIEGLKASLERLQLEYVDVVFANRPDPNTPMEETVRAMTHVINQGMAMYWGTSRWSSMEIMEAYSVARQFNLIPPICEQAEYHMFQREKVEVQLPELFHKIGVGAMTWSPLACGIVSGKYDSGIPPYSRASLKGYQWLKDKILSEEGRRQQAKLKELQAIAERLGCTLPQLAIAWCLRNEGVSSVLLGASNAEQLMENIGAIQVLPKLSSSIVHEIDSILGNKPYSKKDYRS
For assay [5] the target is unchanged. Briefly: KvBeta positive modulators, primary screen, biochemical, NADPH fluorescence (AID 623;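 active = NADPH fluorescence slope more negative than the mean of all samples by about 3 SD, 99.7% confidence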;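 note: fluorescence intensity change per second fitted from 20 to 320 s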). Particulars: Recombinant KvBeta, NADPH fluorescence decrease slope, 10 min; at 10 µM; stronger effect = lower value.
For assay [6], the target named is Alpha-2C adrenergic receptor (Homo sapiens) (UniProt P18825). As to the kind of experiment: modulators of alpha2C/GIRK thallium flux, primary screen, cell-based, HEK293 alpha2C/GIRK1/2 (AID 624;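 active = fluorescence slope after compound addition differing from the mean of all screened samples at 99.7% confidence, in either direction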;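 note: slope of fluorescence ratio to pre-addition baseline per second over 15 to 24 s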). Particulars: thallium flux BTC fluorescence, at 10 µM, actives lie on both sides.
Chain of Alpha-2C adrenergic receptor (Homo sapiens) (P18825 whole entry, looked up): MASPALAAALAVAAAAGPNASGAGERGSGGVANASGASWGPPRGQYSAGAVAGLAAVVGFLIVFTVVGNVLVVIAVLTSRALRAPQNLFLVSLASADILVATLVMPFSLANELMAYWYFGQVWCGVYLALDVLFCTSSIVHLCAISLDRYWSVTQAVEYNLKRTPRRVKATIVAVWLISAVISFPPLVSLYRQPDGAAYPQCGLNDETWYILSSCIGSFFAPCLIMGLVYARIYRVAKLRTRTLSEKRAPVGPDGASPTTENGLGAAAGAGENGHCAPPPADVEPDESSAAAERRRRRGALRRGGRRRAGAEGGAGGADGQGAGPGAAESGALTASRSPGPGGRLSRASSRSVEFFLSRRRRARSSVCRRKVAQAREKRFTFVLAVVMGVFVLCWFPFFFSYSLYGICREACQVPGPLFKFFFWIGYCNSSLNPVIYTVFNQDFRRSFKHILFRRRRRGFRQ
Assay [7] is described as follows: inhibitors of Sendai virus-induced IRF3 signaling, primary screen, TLR/RLR signaling modifier project, cell-based, Sendai virus stimulus, luciferase, 10K MLSCN set (AID 602276).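 Note: firefly luciferase from ISG56 promoter only with Renilla not read in this screen; 0% = Sendai virus plus DMSO and 100% = medium plus DMSO without virus.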 Particulars: HEK293 RL24 IRF3 luciferase reporter, at 10 µM, stronger effect = higher value. Background: In a reporter assay the amount or activity of a reporter protein is the signal.
Assay [8] can be described thus: inhibitors of poly I:C-induced TLR3 signaling, primary screen, cell-based, poly I:C stimulus, luciferase, 10K MLSCN set (AID 602277;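 active = inhibition of the reporter signal at or above 50%; inactive = inhibition below 50%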). Particulars: HEK293-TLR3 RL24 IRF3 luciferase reporter, at 10 µM, stronger effect = higher value.

Usually inhibition stands for the relative decrease from the control value, in per cent. For the compound `COc1cc(C)c(N)cc1C(C)C`, the cell count in assay [1] was found to be 422. Moreover, the inhibition in assay [1] is -5.6% (inactive); in assay [3], -41.7% (inactive); in assay [7], 12.9% (inactive); in assay [8], 18.3% (inactive). Moreover, in assay [2], the inhibition of aggregation is 5.2% (inactive). For the same compound, the nuclei count came out at 81.4% in assay [2] and 110% in assay [3]. Moreover, the fluorescence slope in assay [4] was -0.589 (inactive). The NADPH fluorescence slope in assay [5] was -1.8e-05 (inactive). Further, the slope in assay [6] was 0.00295 (inactive).

On to `CCCCOc1ccccc1C1C(C(N)=O)=C(C)Nc2nnnn21` (centres undefined), for which the cell count in assay [1] was determined as 279. Further, the inhibition is -4.7% (inactive) in assay [1], -56% (inactive) in assay [3], 17.4% (inactive) in assay [7] and 27.7% (inactive) in assay [8]. Moreover, the inhibition of aggregation in assay [2] was 0.7% (inactive). Besides, the nuclei count in assay [2] is 88.7%; in assay [3], 97.9%. Besides, in assay [4], the fluorescence slope is -0.459 (inactive). Further, the NADPH fluorescence slope in assay [5] was 2.7e-05 (inactive). Moreover, in assay [6], the slope was 0.0066 (inactive).

On to `CC(=O)Nc1ccc(N=Cc2nc(-c3ccc(C)cc3)oc2O)cc1`, for which the cell count in assay [1] was 1080. The inhibition in assay [1] was -11.6% (inactive); in assay [3], -287% (inactive); in assay [7] it was 1.5% (inactive); in assay [8], -2.56% (inactive). Further, in assay [2], the inhibition of aggregation is -4% (inactive). Also, the nuclei count in assay [2] worked out at 119%; in assay [3], 132%. Moreover, the fluorescence slope in assay [4] was -0.281 (inactive). Besides, in assay [5], the NADPH fluorescence slope was 1.5e-05 (inactive). Moreover, the slope in assay [6] is 0.00463 (inactive).

As for `CC1(C)OC(=O)C(=CNC(CCC(N)=O)C(=O)O)C(=O)O1` (centres undefined), in assay [1], the cell count is 679. The inhibition was 3.6% (inactive) in assay [1], -16.8% (inactive) in assay [3], -19% (inactive) in assay [7] and -5.5% (inactive) in assay [8]. Further, the inhibition of aggregation in assay [2] was 0.3% (inactive). Besides, the results for the nuclei count in assay [2] and in assay [3] were 117% and 108%, respectively. Further, in assay [4], the fluorescence slope was -0.611 (inactive). Also, the NADPH fluorescence slope in assay [5] is -9.2e-07 (inactive). Further, the slope in assay [6] is 0.00611 (inactive).

Consider `CCOc1ccccc1C1C(C(=O)Nc2ccc(OC)cc2)=C(C)Nc2nc(CCCO)nn21` (centres undefined), for which the cell count in assay [1] was determined as 659. For the same compound, the inhibition was -0.3% (inactive) in assay [1], -35.4% (inactive) in assay [3], -0.537% (inactive) in assay [7] and 17.2% (inactive) in assay [8]. Besides, the inhibition of aggregation in assay [2] is -30.8% (inactive). In addition, the results for the nuclei count in assay [2] and in assay [3] were 116% and 118%, respectively. Also, the fluorescence slope in assay [4] was -0.443 (inactive). Besides, the NADPH fluorescence slope in assay [5] is -2.8e-05 (inactive). Further, the slope in assay [6] was 0.00548 (inactive).

For the compound `Cc1cc(CN2CCN(CCC#N)CC2)c(O)c(C2(C)CCCCC2)c1`, the cell count in assay [1] worked out at 527. Further, the inhibition in assay [1] was -12.3% (inactive); in assay [3], -197% (inactive); in assay [7], -14.9% (inactive); in assay [8], 4.95% (inactive). Also, the inhibition of aggregation in assay [2] was 5.3% (inactive). The nuclei count was determined as 98.4% in assay [2] and 90.4% in assay [3]. In assay [4], the fluorescence slope was -0.541 (inactive). In assay [5], the NADPH fluorescence slope is 4e-05 (inactive). Moreover, the slope in assay [6] was 0.00432 (inactive).

`O=C(NCC1CCCO1)C1CCCN(Cc2cnn(-c3ccccc3)c2-n2cccc2)C1` (centres undefined): the cell count in assay [1] came out at 292. Further, the inhibition is 0.8% (inactive) in assay [1], -10.5% (inactive) in assay [3], -11.1% (inactive) in assay [7] and -10.8% (inactive) in assay [8]. Further, in assay [2], the inhibition of aggregation is 5.3% (inactive). Further, the nuclei count in assay [2] is 86.3%; in assay [3], 92.7%. For the same compound, the fluorescence slope in assay [4] is -0.39 (inactive). Also, the NADPH fluorescence slope in assay [5] is 3.8e-06 (inactive). The slope in assay [6] is 0.0039 (inactive).

Consider `CCOc1cc(-c2nc(-c3ccc(C)nc3OCC)no2)cc(OCC)c1OCC`, for which, in assay [1], the cell count is 612. The inhibition was 0% (inactive) in assay [1], -56.3% (inactive) in assay [3], -10.9% (inactive) in assay [7] and -40.1% (inactive) in assay [8]. Besides, the inhibition of aggregation in assay [2] was 32.3% (inactive). For the same compound, the nuclei count in assay [2] turned out to be 79.5%; in assay [3] it was 117%. Moreover, the fluorescence slope in assay [4] is -0.601 (inactive). For the same compound, in assay [5], the NADPH fluorescence slope was -1.4e-05 (inactive). Besides, the slope in assay [6] is 0.00309 (inactive).

`O=C(CSc1nnc(-c2ccncc2)o1)Oc1ccccc1`: the cell count in assay [1] came out at 662. Further, the inhibition in assay [1] was -2.6% (inactive); in assay [3], -84.7% (inactive); in assay [7], 16.3% (inactive); in assay [8], 13.7% (inactive). In assay [2], the inhibition of aggregation is -12.9% (inactive). Besides, the nuclei count in assay [2] and in assay [3] was 109% throughout. In addition, the fluorescence slope in assay [4] was -0.39 (inactive). Moreover, in assay [5], the NADPH fluorescence slope is -5.2e-05 (inactive). Also, the slope in assay [6] was 0.00449 (inactive).

Consider `CCN(CC)CCn1c(=N)n(CCO)c2ccccc21`, for which the cell count in assay [1] was found to be 592. Also, the inhibition is 0.2% (inactive) in assay [1], -30.1% (inactive) in assay [3], 7.52% (inactive) in assay [7] and 39.8% (inactive) in assay [8]. Moreover, the inhibition of aggregation in assay [2] was 19.1% (inactive). For the same compound, the nuclei count in assay [2] worked out at 95.6%; in assay [3], 91.5%. In assay [4], the fluorescence slope was -0.376 (inactive). The NADPH fluorescence slope in assay [5] is 1.5e-05 (inactive). Besides, the slope in assay [6] is 0.00357 (inactive).

With `c1ccc(CCn2nnnc2C(c2cccs2)N2CCOCC2)cc1` (centres undefined), the cell count in assay [1] stood at 675. Further, the inhibition in assay [1] is -8.6% (inactive); in assay [3] it was -74.9% (inactive); in assay [7] it was 4.38% (inactive); in assay [8], 17.4% (inactive). In assay [2], the inhibition of aggregation is -16% (inactive). Also, the figures for the nuclei count in assay [2] and in assay [3] were 124% and 106%, respectively. The fluorescence slope in assay [4] was -0.488 (inactive). In addition, the NADPH fluorescence slope in assay [5] is -0.000173 (inactive). In addition, in assay [6], the slope is 0.00462 (inactive).

Turning to `CCCN(CC1CC1)C(=O)Nc1ccccc1C`, in assay [1], the cell count worked out at 693. Besides, the inhibition is -11.6% (inactive) in assay [1], -32.9% (inactive) in assay [3], -4.1% (inactive) in assay [7] and -19% (inactive) in assay [8]. Also, the inhibition of aggregation in assay [2] was 9.8% (inactive). Also, the nuclei count came to 101% in assay [2] and 103% in assay [3]. In addition, the fluorescence slope in assay [4] was -0.529 (inactive). Moreover, in assay [5], the NADPH fluorescence slope is 3.7e-05 (inactive). Also, the slope in assay [6] was 0.00657 (inactive).

Regarding `COc1cccc(-c2nc(CSCC(=O)N3CCc4ccccc43)c(C)o2)c1`, in assay [1], the cell count amounted to 326. In addition, the inhibition in assay [1] was 8.5% (inactive); in assay [3], 22.5% (inactive); in assay [7], -10.3% (inactive); in assay [8], -34.4% (inactive). In addition, the inhibition of aggregation in assay [2] was -5.9% (inactive). For the same compound, the nuclei count in assay [2] and in assay [3] was 108% in each case. For the same compound, the fluorescence slope in assay [4] is -0.432 (inactive). Also, in assay [5], the NADPH fluorescence slope was 2.9e-06 (inactive). The slope in assay [6] was 0.00374 (inactive).

For `CC1(C)CC(=O)C(C(=O)CCCCC(=O)C2C(=O)CC(C)(C)CC2=O)C(=O)C1`, in assay [1], the cell count worked out at 269. Besides, the inhibition in assay [1] is 3.6% (inactive); in assay [3], 19% (inactive); in assay [7], -6.03% (inactive); in assay [8], -20.4% (inactive). For the same compound, the inhibition of aggregation in assay [2] is 18% (inactive). The figures for the nuclei count in assay [2] and in assay [3] were 100% and 80%, respectively. The fluorescence slope in assay [4] is -0.415 (inactive). Moreover, the NADPH fluorescence slope in assay [5] was 1.6e-05 (inactive). Besides, in assay [6], the slope is 0.00351 (inactive).
